In PubChem BioAssay (Tox21):
Results filed as inconclusive are left out. Active and inactive are the calls of the source. Unless noted, calls follow the shape of the dose curve; as a rule, active = well fitted curve in the direction sought with a large enough effect in the repeat runs; inconclusive = weak or mixed curves; inactive = no such curve, though single readings can be large; an effect the other way counts as inactive or inconclusive.

Assays:
[1] = target: Retinoic acid receptor RXR-alpha (Homo sapiens) (UniProt P19793); assay: qHTS assay to identify small molecule agonists of the RXR signaling pathway (AID 1159527; calls by dose curve; also: nearly all actives have a fitted effect of over 35% in size)
Procedure, shortened: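 Read-out: beta-lactamase FRET ratio (405 nm excitation, 460 and 530 nm emission) after 2 hr substrate loading at room temperature. Cells were RXR-alpha-UAS-bla HEK 293T treated with compounds for 16 hr in 2% charcoal-stripped FBS medium.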

[2] = qHTS assay to identify small molecule agonists of the RXR signaling pathway - cell viability counter screen (AID 1159529); also: series mostly up to about 77 µM; nearly all actives have a fitted effect of over 50% in size
Procedure, shortened: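 HEK 293T RXRa-bla cells, 2% CS-FBS; 5 h settle; cpd 16 h 37 C, 5% CO2; CellTiter-Glo 30 min RT, luminescence. Tetraoctyl ammonium bromide as positive control.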

[3] = qHTS assay to identify small molecule antagonists of the retinoid acid receptor (RAR) signaling pathway - cell viability counter screen (AID 1159551); also: nearly all actives have a fitted effect of over 35% in size
Procedure, shortened: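 Following overnight attachment, C3RL4 reporter cells received DMSO-dissolved compounds and then retinol (1 uM final). Six hours later at 37 C, ATP content was measured by CellTiter-Glo luminescence.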

[4] = qHTS assay to identify small molecule antagonists of the retinoic acid receptor (RAR) signaling pathway (AID 1159552; also: nearly all actives have a fitted effect of over 50% in size)
Procedure, shortened: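 Cells of the C3RL4 line were seeded, incubated overnight, then dosed with compounds in DMSO followed immediately by retinol (1 uM final). Six hours later luciferase detection reagent went in; signal was measured after 30 min at RT.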

[5] = qHTS assay to identify small molecule agonists of the retinoic acid receptor (RAR) signaling pathway (AID 1159553)
Procedure, shortened: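 Cell line C3RL4, RARE luciferase reporter. Treatment: compounds in DMSO, 6 hr, 37 C, 5% CO2, after overnight plating. Detection: luminescence, 30 min RT after reagent.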

[6] = qHTS assay to identify small molecule antagonists of the estrogen related receptor (ERR) signaling pathway from Tox21 library - cell viability counter screen (AID 1224834); also: nearly all actives have a fitted effect of over 30% in size
Procedure, shortened: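 Viability readout (CellTiter-Fluor fluorescence, 30 min at 37 C) multiplexed with the ERR assay; cells treated 17.5 h at 37 C with compounds delivered in DMSO.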

[7] = target: Luciferin 4-monooxygenase (Photinus pyralis) (UniProt P08659); assay: qHTS assay to identify small molecule inhibitors of firefly luciferase (AID 1224835); also: series mostly up to about 120 µM; nearly all actives have a fitted effect of over 25% in size
Procedure, shortened: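 Inhibition of purified Photinus luciferase is measured by luminescence. Substrate levels (D-luciferin, ATP) sit at their KM values. Each compound is tested in a concentration series.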

[8] = qHTS assay to identify small molecule agonists of the constitutive androstane receptor (CAR) signaling pathway - cell viability counter screen (AID 1224836); also: series mostly up to about 92 µM; nearly all actives have a fitted effect of over 45% in size
Procedure, shortened: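 HepG2-CYP2B6-hCAR, 2500 cells/well, 4 h pre-incubation; cpd 15 conc + PK11195 0.75 uM final; 23 h, 37 C/5% CO2; CellTiter-Fluor, fluorescence.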

[9] = qHTS assay to identify small molecule antagonists of the constitutive androstane receptor (CAR) signaling pathway - cell viability counter screen (AID 1224837); also: series mostly up to about 92 µM; nearly all actives have a fitted effect of over 45% in size
Procedure, shortened: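 Fluorescence from CellTiter-Fluor served as the viability signal. Human hepatoma HepG2 cells stably bearing hCAR and CYP2B6-2.2kb received compound plus CITCO (50 nM final) for 23 hr.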

[10] = target: Nuclear receptor subfamily 1 group I member 3 (Homo sapiens) (UniProt Q14994); assay: qHTS assay to identify small molecule antagonists of the constitutive androstane receptor (CAR) signaling pathway (AID 1224838);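 also: HepG2 cells stably expressing hCAR with CYP2B6 luciferase reporter stimulated by CITCO; nearly all actives have a fitted effect of over 40% in size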
Procedure, shortened: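 Quantitative HTS in double-stable HepG2-CYP2B6-hCAR cells. After 4 h plating, cells get compound (15 concentrations) and CITCO at 50 nM final, incubate 24 h at 37 C, then ONE-Glo luminescence is read.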

[11] = target: Nuclear receptor subfamily 1 group I member 3 (Homo sapiens) (UniProt Q14994); assay: qHTS assay to identify small molecule agonists of the constitutive androstane receptor (CAR) signaling pathway (AID 1224839);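 also: HepG2 cells stably carrying human CAR and a CYP2B6 luciferase reporter; series mostly up to about 92 µM; nearly all actives have a fitted effect of over 15% in size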
Procedure, shortened: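 HepG2-CYP2B6-hCAR cells, 2500/well, 4 h pre-incubation; compounds 15 conc.; PK11195 0.75 uM final; 24 h, 37 C/5% CO2; ONE-Glo luciferase read.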

[12] = qHTS assay to identify small molecule antagonists of the estrogen related receptor signaling pathway with the pleiotropic PPARgamma coactivator (PGC) from Tox21 10K library - cell viability counter screen (AID 1224840; active = well fitted cell-killing curve with a large enough effect in the repeat runs, not every such curve was filed as active; also: nearly all actives have a fitted effect of over 40% in size)
Procedure, shortened: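 Compounds in DMSO, alongside positive and negative controls, were pinned onto PGC/ERR cells (2,000 per well). Exposure lasted 17.5 hours at 37 C, followed by a 30-minute CellTiter-Fluor incubation and fluorescence reading.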

[13] = qHTS assay to identify small molecule antagonists of the estrogen related receptor signaling pathway with the pleiotropic PPARgamma coactivator (PGC) from Tox21 10K library (AID 1224841; call rule not given here; also: series mostly up to about 92 µM; actives are mostly falling curves and most rising ones were filed inactive; nearly all actives have a fitted effect of over 50% in size)
Procedure, shortened: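 Compound exposure ran 18 hours at 37 C in PGC/ERR cells (2,000/well) that had first rested 6 hours in a 37 C/5% CO2 incubator. Luciferase activity was then detected with One-Glo after a 30-minute room-temperature step.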

[14] = qHTS assay to identify small molecule agonists of the estrogen related receptor signaling pathway with the pleiotropic PPARgamma coactivator (PGC) from Tox21 10K library (AID 1224842); also: nearly all actives have a fitted effect of over 15% in size
Procedure, shortened: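 Luminescence from One-Glo (30 min, room temperature) measured after PGC/ERR cells had 18 h at 37 C with pinned compound (23 nL in DMSO). Cells had been seeded at 2,000 per well and pre-incubated 6 h.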
% is scaled to controls: 0 for no effect and ±100 for the full control effect.

Chain of Retinoic acid receptor RXR-alpha (Homo sapiens) (P19793 whole entry, looked up): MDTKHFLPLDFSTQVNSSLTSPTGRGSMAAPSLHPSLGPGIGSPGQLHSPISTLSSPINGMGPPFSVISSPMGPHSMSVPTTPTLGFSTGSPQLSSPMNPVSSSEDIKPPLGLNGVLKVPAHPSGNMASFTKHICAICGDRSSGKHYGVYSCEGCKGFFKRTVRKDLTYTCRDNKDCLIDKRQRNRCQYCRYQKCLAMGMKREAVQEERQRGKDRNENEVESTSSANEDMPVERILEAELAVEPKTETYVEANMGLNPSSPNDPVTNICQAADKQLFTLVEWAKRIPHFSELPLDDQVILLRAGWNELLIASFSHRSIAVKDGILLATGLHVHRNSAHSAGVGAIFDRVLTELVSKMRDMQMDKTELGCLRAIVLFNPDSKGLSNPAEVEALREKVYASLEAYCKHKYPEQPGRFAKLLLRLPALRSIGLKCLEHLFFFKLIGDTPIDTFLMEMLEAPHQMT
Chain of Luciferin 4-monooxygenase (Photinus pyralis) (P08659 whole entry, looked up): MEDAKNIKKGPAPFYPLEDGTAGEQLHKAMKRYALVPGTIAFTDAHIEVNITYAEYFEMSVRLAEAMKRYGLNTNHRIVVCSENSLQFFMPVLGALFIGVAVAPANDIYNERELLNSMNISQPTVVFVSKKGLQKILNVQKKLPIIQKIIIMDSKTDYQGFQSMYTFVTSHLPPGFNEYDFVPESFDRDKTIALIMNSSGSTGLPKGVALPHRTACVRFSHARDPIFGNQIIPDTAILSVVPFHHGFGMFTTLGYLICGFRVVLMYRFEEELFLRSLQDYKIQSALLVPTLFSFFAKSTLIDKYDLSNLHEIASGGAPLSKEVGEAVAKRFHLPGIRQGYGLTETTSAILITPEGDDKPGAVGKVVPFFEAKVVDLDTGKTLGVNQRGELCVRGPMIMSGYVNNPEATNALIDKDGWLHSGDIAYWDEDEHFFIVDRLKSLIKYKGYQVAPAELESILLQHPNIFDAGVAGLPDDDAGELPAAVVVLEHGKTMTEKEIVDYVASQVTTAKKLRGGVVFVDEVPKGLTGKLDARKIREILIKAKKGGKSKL
Chain of Nuclear receptor subfamily 1 group I member 3 (Homo sapiens) (Q14994 whole entry, looked up): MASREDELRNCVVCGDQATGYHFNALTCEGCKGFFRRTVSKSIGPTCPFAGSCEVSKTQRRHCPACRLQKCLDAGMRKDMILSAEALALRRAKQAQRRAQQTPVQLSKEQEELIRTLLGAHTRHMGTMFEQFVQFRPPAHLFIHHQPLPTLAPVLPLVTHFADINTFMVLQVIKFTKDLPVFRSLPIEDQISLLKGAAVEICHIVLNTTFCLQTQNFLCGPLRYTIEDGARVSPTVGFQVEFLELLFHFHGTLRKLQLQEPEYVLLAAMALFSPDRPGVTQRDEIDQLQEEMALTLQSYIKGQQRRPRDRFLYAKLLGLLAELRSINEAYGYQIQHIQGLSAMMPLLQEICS

CCCCCCCCCCCCCC=O
inactive: activation [1] 0.369% [at 6.98 µM] | activity change, negative = cytotoxicity [2] 1.55% [at 6.97 µM] | activity change, negative = cytotoxicity [3] 4.56% [at 8.39 µM] | activity, negative = inhibition [4] -4.55% [at 8.39 µM] | activation [5] 1.59% [at 8.36 µM] | viability change, negative = cytotoxic [6] 1.13% [at 8.39 µM] | activity change, negative = inhibition [7] 3.28% [at 10.5 µM] | viability change, negative = cytotoxic [8] -0.0726% [at 8.39 µM] | activity change, negative = cytotoxicity [9] 6.66% [at 8.39 µM] | activity, negative = inhibition [10] -13.4% [at 8.39 µM] | activation [11] -0.0217% [at 8.39 µM] | viability change, negative = cytotoxic [12] 5.18% [at 8.39 µM] | activity, negative = inhibition [13] 11.8% [at 8.39 µM] | activation [14] -0.504% [at 8.39 µM]

COc1nc(N)nc2c1ncn2[C@@H]1O[C@H](CO)[C@@H](O)[C@@H]1O
inactive: Potency [1] | Potency [2] | outcome [3] | Potency [4] | Potency [5] | Potency [6] | Potency [7] | Potency [8] | Potency [9] | Potency [10] | Potency [11] | Potency [12] | Potency [13] | outcome [14]

NC(=O)c1ccc([N+](=O)[O-])cc1
inactive: Potency [1] | Potency [2] | outcome [3] | Potency [4] | Potency [5] | Potency [6] | Potency [7] | Potency [8] | Potency [9] | Potency [10] | Potency [11] | Potency [12] | Potency [13] | outcome [14]

O=C(O)c1ccccc1OP(=O)(O)O
inactive: Potency [1] | Potency [2] | outcome [3] | Potency [4] | Potency [5] | Potency [6] | Potency [7] | Potency [8] | Potency [9] | Potency [10] | Potency [11] | Potency [12] | Potency [13] | outcome [14]

CO[C@]12C[C@@H](COC(=O)c3cncc(Br)c3)CN(C)[C@@H]1Cc1cn(C)c3cccc2c13
inactive: Potency [1] | Potency [2] | outcome [3] | Potency [4] | Potency [5] | Potency [6] | Potency [7] | Potency [8] | Potency [9] | Potency [10] | Potency [11] | Potency [12] | Potency [13] | outcome [14]

CN1C(=O)N(C)C(O)C1O (configuration not stated)
inactive: Potency [1] | Potency [2] | outcome [3] | Potency [4] | Potency [5] | Potency [6] | Potency [7] | Potency [8] | Potency [9] | Potency [10] | Potency [11] | Potency [12] | Potency [13] | outcome [14]

NC(=O)c1ccc(N)cc1
inactive: Potency [1] | Potency [2] | outcome [3] | Potency [4] | Potency [5] | Potency [6] | Potency [7] | Potency [8] | Potency [9] | Potency [10] | Potency [11] | Potency [12] | Potency [13] | outcome [14]

CCC(C)S (configuration not stated)
inactive: activation [1] 0.574% [at 2.71 µM] | activity change, negative = cytotoxicity [2] 0.658% [at 2.72 µM] | activity change, negative = cytotoxicity [3] 1.76% [at 3.27 µM] | activity, negative = inhibition [4] -4.13% [at 3.27 µM] | activation [5] 1.68% [at 3.75 µM] | viability change, negative = cytotoxic [6] 1.27% [at 3.27 µM] | activity change, negative = inhibition [7] 5.34% [at 4.07 µM] | viability change, negative = cytotoxic [8] 6.36% [at 3.27 µM] | activity change, negative = cytotoxicity [9] 4.49% [at 3.26 µM] | activity, negative = inhibition [10] -7.32% [at 3.26 µM] | activation [11] 0.262% [at 3.27 µM] | viability change, negative = cytotoxic [12] 2.53% [at 3.27 µM] | activity, negative = inhibition [13] 1.33% [at 3.27 µM] | activation [14] 0.822% [at 3.27 µM]

O=[N+]([O-])c1ccc(F)cc1F
inactive: Potency [1] | Potency [2] | outcome [3] | Potency [4] | Potency [5] | Potency [6] | Potency [7] | Potency [8] | Potency [9] | Potency [10] | Potency [11] | Potency [12] | Potency [13] | outcome [14]

CN1CC(=O)NC1=N
inactive: Potency [1] | Potency [2] | outcome [3] | Potency [4] | Potency [5] | Potency [6] | Potency [7] | Potency [8] | Potency [9] | Potency [10] | Potency [11] | Potency [12] | Potency [13] | outcome [14]

CCCCCCOC(=O)CCCCC(=O)OCCCCCC
inactive: Potency [1] | Potency [2] | outcome [3] | Potency [4] | Potency [5] | Potency [6] | Potency [7] | Potency [8] | Potency [9] | Potency [10] | Potency [11] | Potency [12] | Potency [13] | outcome [14]

CCC(=O)OC(C)c1ccccc1 (configuration not stated)
inactive: Potency [1] | Potency [2] | outcome [3] | Potency [4] | Potency [5] | Potency [6] | Potency [7] | Potency [8] | Potency [9] | Potency [10] | Potency [11] | Potency [12] | Potency [13] | outcome [14]

CCOC(=O)C(=O)OCC
inactive: Potency [1] | Potency [2] | outcome [3] | Potency [4] | Potency [5] | Potency [6] | Potency [7] | Potency [8] | Potency [9] | Potency [10] | Potency [11] | Potency [12] | Potency [13] | outcome [14]

CS(=O)(=O)O
inactive: Potency [1] | Potency [2] | outcome [3] | Potency [4] | Potency [5] | Potency [6] | Potency [7] | Potency [8] | Potency [9] | Potency [10] | Potency [11] | Potency [12] | Potency [13] | outcome [14]

NC(CSCC(=O)O)C(=O)O (configuration not stated)
inactive: Potency [1] | Potency [2] | outcome [3] | Potency [4] | Potency [5] | Potency [6] | Potency [7] | Potency [8] | Potency [9] | Potency [10] | Potency [11] | Potency [12] | Potency [13] | outcome [14]

CC(=O)CC(C)(C)C1CCCCC1
inactive: Potency [1] | Potency [2] | outcome [3] | Potency [4] | Potency [5] | Potency [6] | Potency [7] | Potency [8] | Potency [9] | Potency [10] | Potency [11] | Potency [12] | Potency [13] | outcome [14]

CCc1ccc(O)c(OC)c1
inactive: Potency [1] | Potency [2] | outcome [3] | Potency [4] | Potency [5] | Potency [6] | Potency [7] | Potency [8] | Potency [9] | Potency [10] | Potency [11] | Potency [12] | Potency [13] | outcome [14]

Nc1ccccc1S(=O)(=O)O
inactive: Potency [1] | Potency [2] | outcome [3] | Potency [4] | Potency [5] | Potency [6] | Potency [7] | Potency [8] | Potency [9] | Potency [10] | Potency [11] | Potency [12] | Potency [13] | outcome [14]
